Test results from PubChem BioAssay (NCI).
This is part of a sample that, as a whole, favours compounds with a hit. Of some 79,000 tested, about 15% had one in any assay. A number with no mark means an inactive call. Calls of active or inactive are those of the source. Rule as the data show it: active = growth inhibition above about 70%; inactive = the rest.

What was measured:
[1] = NCI Yeast Anticancer Drug Screen. Data for the rad50 strain (AID 155);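 also: 0% = growth of vehicle-only cultures of the same strain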; settings: S. cerevisiae rad50 strain growth inhibition; at 50.0 µM; active compounds read high
Method in brief: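 Growth of the mutant yeast was measured after compound exposure and referenced to vehicle-treated cultures.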

[2] = NCI Yeast Anticancer Drug Screen. Data for the mec2-1 strain (AID 157); settings: S. cerevisiae mec2-1 strain, at 50.0 µM, active compounds read high
Method in brief: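 mec2-1 yeast strain, carrying an alteration in DNA damage repair or cell cycle control, was exposed to compounds; growth inhibition was measured relative to vehicle-treated controls.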

[3] = NCI Yeast Anticancer Drug Screen. Data for the sgs1 mgt1 strain (AID 161);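 also: 0% = growth of cultures given vehicle only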; settings: S. cerevisiae sgs1 mgt1 strain, at 50.0 µM, active compounds read high
Method in brief: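 Percent growth inhibition was derived by comparing compound-exposed mutant yeast with vehicle-exposed cultures. The strain carries alterations in DNA damage repair.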

[4] = NCI Yeast Anticancer Drug Screen. Data for the cln2 rad14 strain (AID 165);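 also: 0% = growth equal to vehicle treated cultures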; settings: S. cerevisiae cln2 rad14 strain, at 50.0 µM, active compounds read high
Method in brief: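 Yeast carrying cln2 and rad14 alterations (cell cycle control and DNA damage repair) were exposed to compounds. Growth inhibition was measured against vehicle-treated controls.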

[5] = NCI Yeast Anticancer Drug Screen. Data for the bub3 strain (AID 167); settings: S. cerevisiae bub3 mutant strain, at 50.0 µM, active compounds read high
Method in brief: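 Whole-cell yeast assay. The mutant strain was incubated with compounds, and growth inhibition was determined by comparison with vehicle-treated cells.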

[6] = NCI Yeast Anticancer Drug Screen. Data for the mlh1 rad18 strain (AID 175); settings: S. cerevisiae mlh1 rad18 strain growth inhibition; at 50.0 µM; active compounds read high
Method in brief: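 Growth inhibition of the yeast strain was measured after compound exposure and expressed relative to vehicle-treated controls. The strain carries defined defects in DNA damage repair.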

Row | SMILES | growth inhibition [1] | growth inhibition [2] | growth inhibition [3] [%] | growth inhibition [4] | growth inhibition [5] | growth inhibition [6]
1 | COC(=O)c1cc(C(c2cc(C)c(O)c(C(=O)OC)c2)c2cc(C)c(O)c(C(=O)OC)c2)cc(C)c1O | -6.9% | 10.6% | -4.4 | -6.2% | -0.3% | 3.9%
2 | CNC(=O)CN(CC(N)=O)C(=O)NC | -29.5% | -20.3% | -27.6 | 0.65% | -23% | -35%
3 | Nc1nc(N)c(N=Nc2ccc(S(=O)(=O)NC(=O)c3ccccc3)cc2)c(=O)[nH]1 | -8.4% | -4.3% | -6.9 | -9.35% | -2.55% | -8.9%
4 | CC(Cl)CNC(=O)Nc1cccc2c1CCCC2 (configuration not stated) | 3.45% | 10.2% | -1.9 | -48.6% | -22.2% | -1.4%
5 | CN1CCCC2C(c3ccccc3)C(C3=NCCCC3)C(c3ccccc3)CC21 (configuration not stated) | -18.9% | -3.2% | -23.1 | -28.6% | -64.9% | -60.4%
6 | CCc1ccccc1NC(=O)Nc1ccc(C(=O)O)c(O)c1 | 33.6% | 10.2% | 27.4 | 21.4% | 29.8% | 26.4%
7 | COc1c(OC(C)=O)cc(Cl)c(C=O)c1[N+](=O)[O-] | 5.25% | 2.4% | 19.3 | 5.8% | 1.55% | -9.3%
8 | O=C(O)c1ccccc1C(=O)OCC1CCc2ccccc2C1 (configuration not stated) | 5.45% | 26.8% | 28.3 | 33% | 51.4% | 9.2%
9 | CC(C)CCCC(C)C1CCC2C3C=C(C(=O)O)C(C)(CCC(=O)O)C3CCC12C (configuration not stated) | 45% | 32% | 42 | 7.7% | -2.15% | 44.1%
10 | CNc1nc(SCc2ccccc2)c2ncn(C3OC(CO)C(O)C3O)c2n1 (configuration not stated) | 11.3% | 4.8% | 16.9 | 19.9% | 4.95% | 17.9%
11 | O=C(O)c1cccnc1C(=O)Nc1cccc2ccccc12 | 13.1% | 13.4% | 12.6 | 0.9% | 10.2% | -16.6%
12 | Cc1cc2c(=O)cc(-c3ccc(C(=O)O)cc3)oc2c(C(=O)O)c1C | 7.1% | 4.3% | 22.8 | 29.8% | 5.7% | 10.5%
13 | O=C(c1ccccc1)C1C(C(=O)c2ccccc2)C(c2ccccc2)N(c2ccccc2)C1c1ccccc1 (configuration not stated) | 27.4% | 17.8% | -27.1 | 18.9% | -12.2% | -75.2%
14 | Cc1cncc(C)c1 | 17.6% | -22.1% | 5.6 | -6.85% | 7.2% | 8.5%
15 | N#CC1CNC(N)NC1N (configuration not stated) | -0.1% | 4.8% | -8.05 | -7.95% | 7.35% | 1.65%
16 | COC(=O)C1=C(NC(=O)Nc2ccc(OC)cc2)OC(C)(C)C1c1ccc(Cl)cc1 (configuration not stated) | 25.9% | 41.7% | 30.4 | 3.75% | 24.1% | 43.4%
17 | O=C([O-])C[n+]1ccccc1/C=C/c1ccccc1 | -19.2% | 1.8% | -23.1 | -15.2% | -7.75% | -23.9%
18 | COC(OC)c1cccc2c1C1(O)CCC3(CC21)OCCCCO3 (configuration not stated) | -9.35% | -26.4% | -42.5 | -11.6% | -42.9% | -23.1%
19 | COc1cccc2cc(-n3nnc4ccccc43)c(=O)oc12 | -8.6% | 18.1% | 4.6 | 7.6% | 25.8% | 9.85%

Row | SMILES | growth inhibition [1] | growth inhibition [2] | growth inhibition [3] [%] | growth inhibition [4] | growth inhibition [5] | growth inhibition [6]
20 | O=NN(Cc1ccc(Cl)cc1)NC1=NCCN1 | 5.55% | 14.3% | 3.75 | -3.65% | 15.2% | 29.6%
21 | CC(Nc1cnccn1)Nc1cnccn1 | -3.1% | -3.55% | -0.4 | -23.4% | -5.2% | 1.05%
22 | OCC[N-]CC[N-]CCO.[Cl][Co][Cl] | 27.8% | 32.1% | 32.7 | 22.9% | 36.6% | 35.2%
23 | Cn1c(=O)c2c(ncn2CCSCC2=NS(=O)(=O)c3cc(S(N)(=O)=O)c(C(F)(F)F)cc3N2)n(C)c1=O | 2.8% | 1.75% | -6.5 | -35.6% | 14.1% | 4.95%
24 | Nc1c(-c2nc3ccccc3[nH]2)sc(=S)n1-c1ccc(Cl)cc1 | -11.6% | -30.7% | 2.75 | 8.9% | 7.8% | -6.5%
25 | O=C(OCC(OC(=O)c1ccccc1)C(OC(=O)c1ccccc1)C(OC(=O)c1ccccc1)c1nn[nH]n1)c1ccccc1 (configuration not stated) | 73% (active) | 88.4% (active) | 59.4 | 86.9% (active) | 85.2% (active) | 80.5% (active)
26 | CSC(N)=Nc1c(C)cccc1C | 3.55% | 22.9% | 5.35 | -4.1% | 2.9% | -16.7%
27 | CCOC(=O)CC(=O)Cc1oc2c(C(C)=O)c(O)c(C)c(O)c2c1C | -0.8% | 7% | -0.2 | 6.05% | 2.85% | 14.8%
28 | CC(=O)N1CCC23C(=O)CC4C(=CCOC5CC(=O)N(c6ccccc62)C3C54)C1 (configuration not stated) | -19.1% | -23.9% | -4.5 | 8.9% | 3.55% | -4.8%
29 | CC(Nc1cccc(Cl)c1)c1ccncc1 (configuration not stated) | 4.05% | 12% | -15.2 | -5.55% | 24.6% | -11.4%
30 | Nc1nc2nn(-c3ccc(C(=O)NC(CCC(=O)O)C(=O)O)cc3)nc2c(=O)[nH]1 (configuration not stated) | 7.05% | 2.75% | 12.9 | 30.5% | 9.05% | -1.4%
31 | O=C(Nc1ccccc1Cl)OCCOc1ccccc1 | -3.7% | 10.1% | 11.3 | -19.1% | 17.2% | 14.7%
32 | O=C1CCCC(=S)N1 | 3.1% | 4.2% | 9.35 | 16.8% | 14.3% | 6.1%
33 | COC1C=C(Br)C(=O)C(C)O1 (configuration not stated) | 5.7% | 1.3% | -25.6 | -2.3% | 21.2% | -1.8%
34 | Cc1c(C)c(C)c(CNNC(=S)Nc2cccc(Cl)c2)c(C)c1C | -6.35% | 5.7% | -1.35 | -3.45% | -3.5% | 21.1%
35 | COC(=O)C(C(C[N+](=O)[O-])c1ccco1)=P(c1ccccc1)(c1ccccc1)c1ccccc1 (configuration not stated) | 89.5% (active) | 5.25% | 45.6 | 8.15% | 0.95% | 25.1%
36 | Clc1ccccc1-c1nnc(-c2cccc(-c3nnc(-c4ccccc4Cl)o3)n2)o1 | -1.65% | 6.75% | -6.55 | -9.1% | -3.4% | 12%
37 | Cc1nc2c(sc3ccccc3n2C)c2nc3c(sc4ccccc4n3C)c(C)c12 | -3.95% | -4.2% | 1.45 | -24.4% | -2.6% | 15.1%
